We go through six compounds from PubChem BioAssay (NCATS).

Assay [1] has as its target Phospholipid hydroperoxide glutathione peroxidase GPX4 (Homo sapiens) (UniProt P36969). Description: Primary qHTS Assay for Inhibitors of Recombinant Selenoprotein Glutathione Peroxidase 4 (GPX4) (AID 1845192). Also: nearly all actives have a fitted effect of over 65% in size. A digest of the protocol:
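GR-coupled readout: 100 nM GR, 1 mM GSH, 0.5 mM NADPH; NADPH fluorescence (ex 340/em 450 nm) read at t=0 and after 15 min RT. GPX4 200 nM, preincubated 30 min with compound; substrate 0.5 mM CHP.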

For assay [2], the target named is Luciferin 4-monooxygenase (Photinus pyralis) (UniProt P08659). Description: Primary firefly luciferase (FLuc) qHTS assay for identification of artifact compounds. (AID 1845220). Also: nearly all actives have a fitted effect of over 60% in size. A digest of the protocol:
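Reaction readout was CCD-imaged luminescence, taken 5 min after adding 10 nM purified firefly enzyme to compound-treated wells holding 10 uM luciferin and ATP in pH 7.6 buffer.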
(Quantitative high-throughput screening tests each substance at several concentrations.)

The nature of assay [3]: Primary fluorescence-based thiol-reactive (MSTI) qHTS assay for identification of artifact compounds. (AID 1845221).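 Also: thiol-reactive compounds lower the probe fluorescence signal; nearly all actives have a fitted effect of over 65% in size.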 A digest of the protocol: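 MSTI probe at 4 uM final in 2% DMSO/PBS pH 7.4; compounds, 1 h at room temperature in dark. Fluorescence Ex/Em 525/598 nm, normalised to Acetyl-MSTI and MSTI, fitted to 4-parameter Hill.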
Assay [4] relates to Nanoluciferase (engineered Oplophorus gracilirostris luciferase). Briefly: Primary Nanoluciferase (NLuc) qHTS assay for identification of artifact compounds. (AID 1845222).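 Also: NLuc secreted into diluted conditioned medium of S16 cells.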 A digest of the protocol:
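Concentration-response data were obtained by luminescence after 5 min with Nano-Glo substrate at 1:100. The enzyme was diluted S16 NLuc-expressing cell medium, preincubated with compound for 15 min at RT. Curves were fitted with a 4-parameter Hill model.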

Assay [5] can be described thus: Primary redox qHTS assay for identification of artifact compounds. (AID 1845223). A digest of the protocol: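 Amplex Red (25 uM) and HRP (250 mU/mL) in HBSS, with compounds for 15 min, then 250 uM DTT for 30 min, room temperature, dark. Fluorescence 525/598 nm read; normalized to DMSO and 10 uM DA3003; Hill fit.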
The nature of assay [6]: Quantitative High-Throughput drug screen in 47 multiple myeloma cell lines against the NCATS MIPE library collection: FR4_PLB cell viability assay (AID 1918924; also: nearly all actives have a fitted effect of over 35% in size; also: potency is read from the fitted curve at half-maximal effect). A digest of the protocol:
(§1)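 Viability readout: CellTiter-Glo luminescence following 5 min room-temperature incubation with reagent. Prior exposure: 48 h, 37C, humidified 5% CO2, 500 cells per well.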

Assay [7] in a line: Quantitative High-Throughput drug screen in 47 multiple myeloma cell lines against the NCATS MIPE library collection: Delta47_JCRB cell viability assay (AID 1918925; also: potency is read from the fitted curve at half-maximal effect; nearly all actives have a fitted effect of over 45% in size). A digest of the protocol:
(§2)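 Inhibition of cell viability is measured here. Each line was plated at 500 cells per well, treated with MIPE 4.0 drugs, kept 48 hours at 37C, then assayed for ATP content by CellTiter-Glo luminescence.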

Assay [8] is described as follows: Quantitative High-Throughput drug screen in 47 multiple myeloma cell lines against the NCATS MIPE library collection: EJM_DSMZ cell viability assay (AID 1918926; also: nearly all actives have a fitted effect of over 30% in size; also: potency is read from the fitted curve at half-maximal effect). A digest of the protocol:
as §2

Assay [9] in a line: Quantitative High-Throughput drug screen in 47 multiple myeloma cell lines against the NCATS MIPE library collection: Karpas620_DSMZ cell viability assay (AID 1918959). Also: nearly all actives have a fitted effect of over 30% in size. Also: potency is read from the fitted curve at half-maximal effect. A digest of the protocol:
as §1

Assay [10] in a line: Quantitative High-Throughput drug screen in 47 multiple myeloma cell lines against the NCATS MIPE library collection: Karpas417_ECACC cell viability assay (AID 1918961). Also: potency is read from the fitted curve at half-maximal effect. To be noted: Karpas417 myeloma viability, CellTiter-Glo ATP luminescence, 48 h; viability (% of DMSO): at 45.8 µM (top of the series). A digest of the protocol:
(§3)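 Approved and investigational drugs from MIPE 4.0 were added by pin tool to 500 cells per well. After 48 hours at 37C, ATP-based CellTiter-Glo luminescence indicated remaining viability.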
(Cellular ATP, detected with luciferase, serves as a proxy for viable cell number.)

Assay [11] can be described thus: Quantitative High-Throughput drug screen in 47 multiple myeloma cell lines against the NCATS MIPE library collection: KHM11_PLB cell viability assay (AID 1918962). Also: nearly all actives have a fitted effect of over 35% in size. Also: potency is read from the fitted curve at half-maximal effect. A digest of the protocol:
as §1

The nature of assay [12]: Quantitative High-Throughput drug screen in 47 multiple myeloma cell lines against the NCATS MIPE library collection: JJN3_DSMZ cell viability assay (AID 1918966; also: potency is read from the fitted curve at half-maximal effect; nearly all actives have a fitted effect of over 50% in size). A digest of the protocol:
as §2

Assay [13] can be described thus: Quantitative High-Throughput drug screen in 47 multiple myeloma cell lines against the NCATS MIPE library collection: H1112_PLB cell viability assay (AID 1918967; also: nearly all actives have a fitted effect of over 30% in size; also: potency is read from the fitted curve at half-maximal effect). A digest of the protocol: as §2
A short description of assay [14]: Quantitative High-Throughput drug screen in 47 multiple myeloma cell lines against the NCATS MIPE library collection: ARP1_JJKsccF8 cell viability assay (AID 1918928; also: potency is read from the fitted curve at half-maximal effect; nearly all actives have a fitted effect of over 40% in size). A digest of the protocol: (§4)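 Myeloma cells at 500 per well in 1536-well format treated with MIPE 4.0 library by pin transfer for 48 h at 37C, 5% CO2. Viability from ATP luminescence (CellTiter-Glo), normalized to DMSO (100%) and media-only (0%) wells.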

Assay [15] in a line: Quantitative High-Throughput drug screen in 47 multiple myeloma cell lines against the NCATS MIPE library collection: ARD_JJKsccE7 cell viability assay (AID 1918929; also: potency is read from the fitted curve at half-maximal effect). A digest of the protocol: as §2
Assay [16] is described as follows: Quantitative High-Throughput drug screen in 47 multiple myeloma cell lines against the NCATS MIPE library collection: KMM1_JCRB cell viability assay (AID 1918960). Also: nearly all actives have a fitted effect of over 30% in size. Also: potency is read from the fitted curve at half-maximal effect. A digest of the protocol: as §4
Assay [17] can be described thus: Quantitative High-Throughput drug screen in 47 multiple myeloma cell lines against the NCATS MIPE library collection: JIM1_ECACC cell viability assay (AID 1918964; also: potency is read from the fitted curve at half-maximal effect). A digest of the protocol:
as §2

Assay [18] can be described thus: Quantitative High-Throughput drug screen in 47 multiple myeloma cell lines against the NCATS MIPE library collection: INA6_PLB cell viability assay (AID 1918965; also: potency is read from the fitted curve at half-maximal effect; nearly all actives have a fitted effect of over 55% in size). A digest of the protocol:
as §3

The nature of assay [19]: Quantitative High-Throughput drug screen in 47 multiple myeloma cell lines against the NCATS MIPE library collection: JIM3_ECACC cell viability assay (AID 1918963; also: nearly all actives have a fitted effect of over 35% in size; also: potency is read from the fitted curve at half-maximal effect). A digest of the protocol:
as §1

Assay [20] is described as follows: Quantitative High-Throughput drug screen in 47 multiple myeloma cell lines against the NCATS MIPE library collection: AMO1_DSMZ cell viability assay (AID 1918927). A digest of the protocol:
as §2

Unmarked numbers belong to inactive results. Inconclusive results are not listed. Activity calls are given as the source filed them. Calls follow the shape of the dose curve; as a rule, active = well fitted curve in the direction sought with a large enough effect; inconclusive = small, poorly fitted or top-dose-only effect, or another doubt; inactive = no such curve, though single readings can be large; an effect the other way counts as inactive or inconclusive.

Sequence of Phospholipid hydroperoxide glutathione peroxidase GPX4 (Homo sapiens) (P36969 whole entry, looked up): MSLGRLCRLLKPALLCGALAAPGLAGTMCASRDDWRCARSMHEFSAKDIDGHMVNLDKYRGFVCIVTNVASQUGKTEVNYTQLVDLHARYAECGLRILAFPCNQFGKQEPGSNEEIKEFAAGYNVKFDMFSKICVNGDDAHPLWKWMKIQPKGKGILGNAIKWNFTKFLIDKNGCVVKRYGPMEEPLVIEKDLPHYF

Take `Cc1cnc(Nc2cccc(CN3CCOCC3)c2)nc1Nc1cccc(S(=O)(=O)NC(C)(C)C)c1`: the Potency entry in assay [1], in assay [2], in assay [3] and in [4] was “inactive” in each case. Besides, the compound was called inactive in assay [5]. In addition, the Potency in assay [6] is 14800 nM (active); in [7], 4180 nM (active); in assay [8], 10500 nM (active); in assay [9] it was 4690 nM (active); in [10], 662 nM (active); in assay [11], 13200 nM (active). For the same compound, the Potency in [12] is 5900 nM (active); in [13] it was 13200 nM (active).

Consider `CN1CCC(COc2cnc(-c3cccc(Cn4nc(-c5cccc(C#N)c5)ccc4=O)c3)nc2)CC1`, for which the Potency result in assay [1], in assay [2], in assay [3], in assay [4], in [15] and in assay [9] was “inactive” throughout. For the same compound, the Potency result in [16] and in assay [17] was “inactive” throughout. Also, the outcome in assay [5] was inactive. Further, the Potency is 26400 nM (active) in assay [6]; 209 nM (active) in assay [7]; 20900 nM (active) in assay [14]; 8330 nM (active) in assay [11]; 418 nM (active) in assay [18]; 33.2 nM (active) in assay [12]. For the same compound, in [13], the Potency was 118 nM (active).

Consider `NC1(C(=O)N[C@@H](CCO)c2ccc(Cl)cc2)CCN(c2ncnc3[nH]ccc23)CC1`, for which the Potency entry in assay [1], in assay [2], in assay [3] and in assay [4] was “inactive” throughout. Also, the outcome in [5] was inactive. For the same compound, the Potency in [7] is 83.3 nM (active); in assay [8] it was 10500 nM (active); in assay [14], 2090 nM (active); in [15] it was 46.9 nM (active); in [9], 2640 nM (active); in [16], 118 nM (active). Besides, the Potency in assay [11] is 1870 nM (active); in [19], 1050 nM (active); in assay [17], 209 nM (active); in assay [18] it was 7430 nM (active); in assay [12], 2960 nM (active); in [13], 7430 nM (active).

Regarding `CCN(CCO)CCCOc1ccc2c(Nc3cc(CC(=O)Nc4cccc(F)c4)[nH]n3)ncnc2c1`, the Potency entry in assay [1], in [2], in assay [3], in assay [4], in [6] and in assay [8] was “inactive” each time. Also, the Potency entry in assay [15], in assay [9], in [16], in [11], in assay [19] and in assay [13] was “inactive” in each case. Besides, the outcome in [5] was inactive. Also, the Potency is 187 nM (active) in assay [20] and 74.3 nM (active) in [18].

As for `CC[C@H](CC#N)OC(=O)N[C@@H](C)c1cccc(NC(=O)Nc2ccc(-c3cnco3)c(OC)c2)c1`, the Potency result in [1], in assay [2], in assay [3] and in assay [4] was “inactive” throughout. In addition, in assay [5], the compound was called inactive. In addition, the Potency in assay [6] is 1480 nM (active); in [8], 11800 nM (active); in [20], 418 nM (active); in [15], 14800 nM (active); in [9], 18700 nM (active); in assay [16] it was 418 nM (active). Besides, the results for the Potency in assay [19], in assay [18] and in [13] were 1320 nM (active), 1050 nM (active) and 1660 nM (active), respectively.

Take `CC1(C)CC(=O)c2c(C(F)(F)F)nn(-c3ccc(C(N)=O)c(NC4CCC(O)CC4)c3)c2C1` (stereo unspecified): the Potency entry in [1], in assay [2], in [3], in [4], in assay [15] and in assay [16] was “inactive” in each case. Further, the call in assay [5] was inactive. Moreover, the Potency in [6] is 59 nM (active); in assay [14], 132 nM (active); in assay [19] it was 105 nM (active); in assay [12] it was 66.2 nM (active).
